Records with an inconclusive call do not appear. Active and inactive are the calls of the source. Unless noted, calls come from the whole dose curve; as a rule, active = well fitted curve in the direction sought with a large enough effect in the repeat runs; inconclusive = weak or mixed curves; inactive = no such curve, though single readings can be large; an effect the other way counts as inactive or inconclusive.
Columns and labels:
[1] = qHTS assay to test for compound auto fluorescence at 535 nm (green) in HEK293 cells (AID 720680)
[2] = qHTS assay to test for compound auto fluorescence at 460 nm (blue) in HEK293 cell free culture (AID 720681)
In short: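 Blue fluorescence (Ex 405/Em 460 nm, triamterene-equivalent) was read immediately after pin transfer of compound or DMSO into medium (DMEM, 10% FBS) without cells.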

[3] = qHTS assay to test for compound auto fluorescence at 535 nm (green) in HEK293 cell free culture (AID 720682)
In short: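 Green-label autofluorescence (485 nm excitation, 535 nm emission) measured on compound added to cell-free culture medium (DMEM, 10% FBS). Output is expressed relative to fluorescein.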

[4] = qHTS assay to test for compound auto fluorescence at 590 nm (red) in HEK293 cell free culture (AID 720683)
In short: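 Red-channel autofluorescence of compounds in culture medium (DMEM, 10% FBS), no cells, measured at 540/590 nm. Rose Bengal sodium is the reference fluorophore for equivalence.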

[5] = qHTS assay to test for compound auto fluorescence at 590 nm (red) in HepG2 cell free culture (AID 720684)
In short: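 Cell-free; medium MEM + 10% FBS; compound or DMSO added by pintool; read Ex 540/Em 590 nm; Rose Bengal sodium as red reference fluorophore.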

[6] = qHTS assay to test for compound auto fluorescence at 460 nm (blue) in HepG2 cell free culture (AID 720685)
In short: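 Cell-free plates of MEM plus 10% FBS received 23 nL compound or DMSO vehicle; blue-channel (405/460 nm) intensity scored against triamterene as reference fluorophore.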

[7] = qHTS assay to test for compound auto fluorescence at 535 nm (green) in HepG2 cell free culture (AID 720686)
[8] = qHTS assay to test for compound auto fluorescence at 460 nm (blue) in HepG2 cells (AID 720687)
In short: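 Blue-channel autofluorescence (Ex/Em 405/460 nm, triamterene-equivalent) was measured after 1 hr compound exposure at 37 C, 5% CO2. Cells were HepG2, plated overnight at 37 C in MEM plus 10% FBS.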

[9] = biological target: Glucocorticoid receptor (Homo sapiens) (UniProt P04150); assay: qHTS assay to identify small molecule agonists of the glucocorticoid receptor (GR) signaling pathway (AID 720691; active = well fitted activation curve with a large enough effect in the signal ratio in the repeat runs, not every such curve was filed as active; the % refers to the signal ratio)
Glucocorticoid receptor (Homo sapiens), sequence (P04150 whole entry, looked up): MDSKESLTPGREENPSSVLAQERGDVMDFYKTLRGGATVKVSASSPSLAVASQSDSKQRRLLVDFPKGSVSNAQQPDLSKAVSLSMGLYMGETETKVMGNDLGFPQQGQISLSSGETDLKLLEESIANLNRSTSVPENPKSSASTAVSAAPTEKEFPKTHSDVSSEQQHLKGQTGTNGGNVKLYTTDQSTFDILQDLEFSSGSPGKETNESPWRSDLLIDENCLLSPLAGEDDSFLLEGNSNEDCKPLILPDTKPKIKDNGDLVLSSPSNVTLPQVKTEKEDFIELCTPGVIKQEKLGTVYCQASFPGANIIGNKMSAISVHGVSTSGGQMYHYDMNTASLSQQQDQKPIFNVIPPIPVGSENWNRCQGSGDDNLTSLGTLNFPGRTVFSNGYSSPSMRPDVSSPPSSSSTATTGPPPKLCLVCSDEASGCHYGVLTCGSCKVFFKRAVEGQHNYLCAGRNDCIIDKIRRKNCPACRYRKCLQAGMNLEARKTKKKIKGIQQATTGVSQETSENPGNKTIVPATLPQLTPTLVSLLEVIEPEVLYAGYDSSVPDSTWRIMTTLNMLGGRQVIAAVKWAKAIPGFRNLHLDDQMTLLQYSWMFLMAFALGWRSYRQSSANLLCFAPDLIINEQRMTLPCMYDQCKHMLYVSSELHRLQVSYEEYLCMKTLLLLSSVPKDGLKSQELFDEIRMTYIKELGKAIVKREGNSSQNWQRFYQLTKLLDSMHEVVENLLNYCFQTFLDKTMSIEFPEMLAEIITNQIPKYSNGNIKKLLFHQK
In short: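 Steps: seed GR-bla HeLa cells, incubate 4 h at 37 C/5% CO2; pin-transfer DMSO-dissolved compounds; incubate 18 h at 37 C; add LiveBLAzer B/G FRET substrate; after 2 h at room temperature, measure fluorescence.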

[10] = biological target: Glucocorticoid receptor (Homo sapiens) (UniProt P04150); assay: qHTS assay to identify small molecule antagonists of the glucocorticoid receptor (GR) signaling pathway (AID 720692; active = well fitted inhibition curve with a large enough effect in the signal ratio in the repeat runs, not every such curve was filed as active; the % refers to the signal ratio)
In short: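 Antagonism was scored as loss of dexamethasone-driven (5 nM final) reporter signal in HeLa cells bearing a glucocorticoid response element–beta-lactamase construct, after 18 h compound exposure at 37 C and 2 h FRET substrate loading.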

[11] = qHTS assay to identify small molecule antagonists of the glucocorticoid receptor (GR) signaling pathway - cell viability counter screen (AID 720693); note: nearly all actives have a fitted effect of over 55% in size
[12] = qHTS assay for identifying genotoxic compounds that show differential cytotoxicity against isogenic chicken DT40 cell lines with known DNA damage response pathways - wild type cell line (AID 743012); note: nearly all actives have a fitted effect of over 60% in size
In short: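 Cytotoxicity in repair-proficient parental chicken DT40 cells serves as the comparator for Rad54/Ku70- and Rev3-deficient lines. Cells were exposed to compounds for 40 h at 37 C/5% CO2, and ATP-based luminescence (CellTiter-Glo) measured viability.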

[13] = qHTS assay for identifying genotoxic compounds that show differential cytotoxicity against isogenic chicken DT40 cell lines with known DNA damage response pathways - Rev3 mutant cell line (AID 743014); note: nearly all actives have a fitted effect of over 55% in size
[14] = qHTS assay for identifying genotoxic compounds that show differential cytotoxicity against isogenic chicken DT40 cell lines with known DNA damage response pathways - Rad54/Ku70 mutant cell line (AID 743015); note: nearly all actives have a fitted effect of over 60% in size
[15] = qHTS assay to identify small molecule antagonists of the androgen receptor (AR) signaling pathway - cell viability counter screen (AID 743033; note: nearly all actives have a fitted effect of over 45% in size)
[16] = qHTS assay to identify small molecule antagonists of the androgen receptor (AR) signaling pathway using the MDA cell line - cell viability counter screen (AID 743041; note: nearly all actives have a fitted effect of over 45% in size)
In short: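 Viability read by CellTiter-Fluor fluorescence in the same wells as the antagonist screen, added after 15.5 h of a 16 h, 37C exposure. Human breast carcinoma MDA-kb2 AR-luc cells, compounds co-dosed with agonist R1881.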

[17] = biological target: Androgen receptor (Homo sapiens) (UniProt P10275); assay: qHTS assay to identify small molecule antagonists of the androgen receptor (AR) signaling pathway (AID 743035; active = well fitted inhibition curve with a large enough effect in the signal ratio in the repeat runs, not every such curve was filed as active; the % refers to the signal ratio)
Androgen receptor (Homo sapiens), sequence (P10275 whole entry, looked up): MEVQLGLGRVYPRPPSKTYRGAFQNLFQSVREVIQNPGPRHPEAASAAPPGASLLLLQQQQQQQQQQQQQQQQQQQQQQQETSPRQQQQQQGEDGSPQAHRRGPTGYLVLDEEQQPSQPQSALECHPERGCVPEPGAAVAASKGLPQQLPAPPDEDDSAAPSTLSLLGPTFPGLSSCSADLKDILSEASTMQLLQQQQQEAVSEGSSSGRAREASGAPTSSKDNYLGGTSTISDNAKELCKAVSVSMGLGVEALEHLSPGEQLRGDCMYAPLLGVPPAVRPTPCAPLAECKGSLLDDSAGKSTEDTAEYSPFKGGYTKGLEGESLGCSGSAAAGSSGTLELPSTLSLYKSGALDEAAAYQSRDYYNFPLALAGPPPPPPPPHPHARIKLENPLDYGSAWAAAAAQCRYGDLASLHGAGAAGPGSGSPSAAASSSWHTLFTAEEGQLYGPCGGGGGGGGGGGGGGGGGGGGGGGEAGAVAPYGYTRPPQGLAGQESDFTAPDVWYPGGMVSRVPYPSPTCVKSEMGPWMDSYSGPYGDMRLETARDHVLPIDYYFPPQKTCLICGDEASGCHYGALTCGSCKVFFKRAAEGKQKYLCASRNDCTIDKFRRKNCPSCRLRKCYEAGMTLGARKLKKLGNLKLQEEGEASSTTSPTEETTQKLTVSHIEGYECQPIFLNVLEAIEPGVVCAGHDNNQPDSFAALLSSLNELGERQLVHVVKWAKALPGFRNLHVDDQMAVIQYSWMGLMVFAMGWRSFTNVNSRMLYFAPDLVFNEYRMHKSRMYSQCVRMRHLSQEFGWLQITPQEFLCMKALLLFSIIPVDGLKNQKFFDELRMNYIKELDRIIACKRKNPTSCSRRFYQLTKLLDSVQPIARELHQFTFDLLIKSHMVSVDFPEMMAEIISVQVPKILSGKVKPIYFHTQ
In short: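 Steps: seed AR-UAS-bla GripTite HEK293 cells, incubate 4 h at 37C; pin in test compound, then add agonist R1881; incubate 16 h at 37C; add LiveBLAzer B/G FRET substrate, 2 h at room temperature; read fluorescence.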

[18] = biological target: Androgen receptor (Homo sapiens) (UniProt P10275); assay: qHTS assay to identify small molecule agonists of the androgen receptor (AR) signaling pathway (AID 743036; active = well fitted activation curve with a large enough effect in the signal ratio in the repeat runs, with a control signal flat, not every such curve was filed as active; the % refers to the signal ratio)
In short: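 AR-UAS-bla HEK293 cells, plated 4 h before dosing, were treated with compound for 16 h at 37C. beta-Lactamase reporter read after 2 h with LiveBLAzer B/G FRET substrate at room temperature.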

[19] = biological target: Androgen receptor (Homo sapiens) (UniProt P10275); assay: qHTS assay to identify small molecule agonists of the androgen receptor (AR) signaling pathway using the MDA cell line (AID 743040; note: nearly all actives have a fitted effect of over 20% in size); settings: MDA-kb2 AR-luc cells, MMTV luciferase, 16 h, active compounds read high
In short: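 Luciferase agonist assay: 16 h compound exposure at 37C without CO2 in MDA-kb2 AR-luc cells, whose MMTV promoter responds to both AR and GR. Luminescence measured after 30 min room-temperature incubation with ONE-Glo.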

[20] = biological target: Androgen receptor (Homo sapiens) (UniProt P10275); assay: qHTS assay to identify small molecule antagonists of the androgen receptor (AR) signaling pathway using the MDA cell line (AID 743042; note: nearly all actives have a fitted effect of over 55% in size)
In short: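 Antagonist mode: compounds plus R1881 agonist added to MDA-kb2 AR-luc cells, incubated 16 h at 37C. Luciferase reporter luminescence quantified, with multiplexed CellTiter-Fluor readout for cell viability.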
% is set by controls: 0 for no effect and ±100 for the full control effect.

NC(N)=S
inactive: outcome [1] | Potency [2] | outcome [3] | outcome [4] | outcome [5] | Potency [6] | outcome [7] | Potency [8] | outcome [9] | Potency [10] | Potency [11] | Potency [12] | Potency [13] | Potency [14] | Potency [15]

CC(C)(C)NC[C@H](O)COc1nsnc1N1CCOCC1
inactive: outcome [1] | Potency [2] | outcome [3] | outcome [4] | outcome [5] | Potency [6] | outcome [7] | Potency [8] | outcome [9] | Potency [10] | Potency [11] | Potency [12] | Potency [13] | Potency [14] | Potency [16]

CCCCCCCCCCCCCC(=O)O
inactive: outcome [1] | Potency [2] | outcome [3] | outcome [4] | outcome [5] | Potency [6] | outcome [7] | Potency [8] | outcome [9] | Potency [10] | Potency [11] | Potency [13] | Potency [14] | Potency [15] | Potency [16]

CC(=O)c1nccs1
inactive: outcome [1] | Potency [2] | outcome [3] | outcome [4] | outcome [5] | Potency [6] | outcome [7] | Potency [8] | outcome [9] | Potency [10] | Potency [11] | Potency [13] | Potency [14] | Potency [15]

NC(=O)NC(N)=O
inactive: outcome [1] | Potency [2] | outcome [3] | outcome [4] | outcome [5] | Potency [6] | outcome [7] | Potency [8] | Potency [11] | Potency [12] | Potency [13] | Potency [14] | Potency [15] | Potency [16]

COc1c2ccoc2cc2oc(=O)ccc12
inactive: outcome [1] | Potency [2] | outcome [3] | outcome [4] | outcome [5] | Potency [6] | outcome [7] | Potency [8] | outcome [9] | Potency [10] | Potency [11] | Potency [13] | Potency [14] | Potency [15] | Potency [16]

CCCOC(=O)NCCCN(C)C
inactive: outcome [1] | Potency [2] | outcome [3] | outcome [4] | outcome [5] | Potency [6] | outcome [7] | Potency [8] | Potency [11] | Potency [12] | Potency [13] | Potency [14]

O=[N+]([O-])c1cc(C(F)(F)F)ccc1Cl
inactive: outcome [1] | Potency [2] | outcome [3] | outcome [4] | outcome [5] | Potency [6] | outcome [7] | Potency [8] | outcome [9] | Potency [10] | Potency [11] | Potency [12] | Potency [13] | Potency [14] | Potency [15] | Potency [17] | Potency [18] | activity change ([19]; at 70.3 µM (top of the series)) -0.292% | activity change ([19]; at 95 µM (top of the series)) 5.79% | Potency [20]
